Source: PubChem BioAssay
Records with an inconclusive call do not appear. The source made the active and inactive calls. Unless noted, the rule behind the calls is not given here.

Experiments:
[1] = rapamycin-like changes in RPL19A-GFP expression – cell-based, S. cerevisiae, multiplex flow cytometry, primary screen (AID 1862; in the data active = percent of DMSO control GFP below about 86%;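 note: lower values mimic rapamycin by blocking the RPL19A rise seen in DMSO cells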); settings: S. cerevisiae RPL19A-GFP strain, flow cytometry fluorescence, 3 h; at 10 µM; stronger effect = lower value
[2] = TOR pathway GLN3 branch reporter MEP2-GFP changes – S. cerevisiae, multiplex flow cytometry, primary screen (AID 1867;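 active = GFP response, as percent of the DMSO control, above the screen-wide mean plus 3 SD, about 139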;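 note: median GFP channel fluorescence of barcode-gated MEP2-GFP cells measured by flow cytometry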); settings: S. cerevisiae MEP2-GFP strain, 3 h, at 10 µM, stronger effect = higher value
[3] = TOR pathway RTG branch CIT2 reporter changes – S. cerevisiae, GFP fusion, multiplex flow cytometry, primary screen (AID 1870;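 active = percent response above a set limit, the screen-wide mean plus 3 SD, cut at about 130% in these data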;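 note: barcoded CIT2-GFP strain pooled with four other GFP strains with rapamycin as positive control; median GFP fluorescence per well over plate mean of DMSO wells so 100% = DMSO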); settings: S. cerevisiae CIT2-GFP expression, 3 h, at 10 µM, stronger effect = higher value
[4] = TOR pathway LAP4-GFP level changes – S. cerevisiae, multiplex flow cytometry, primary screen (AID 1873;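 active = GFP signal, as percent of the solvent control, above the screen mean plus 3 SD, about 149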); settings: S. cerevisiae LAP4-GFP expression, 3 h, at 10 µM, stronger effect = higher value
[5] = yeast AGP1-GFP level changes, GLN3 branch – cell-based, multiplex flow cytometry, S. cerevisiae, primary screen (AID 1887;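 active = GFP signal above the screen-wide mean plus 3 SD, that is over about 124.5% of the solvent control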;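 note: AGP1-GFP fusion strain of S. cerevisiae within a five-strain barcoded multiplex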); settings: 3 h, at 10 µM, stronger effect = higher value
[6] = reduced mouse 2C T cell binding to pMHC/ICAM-1 vesicles – MLPCN validation set, flow cytometry, LFA-1/ICAM-1 modulator project, pilot screen (AID 2523;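 active = response below a set limit, under 55% cells CD8-positive and vesicle-bound, and CD8 cells' 90th-percentile brightness under 279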;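 for vesicle binding response: mean PE anti-B7-1 fluorescence of CD8+ cells relative to row control; 100% = QL9-loaded vesicles with DMSO vehicle in the same plate row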); settings: 2C mouse CD8+ T cells, at 7 µM, stronger effect = lower value; double positive events: measured here: CD8+/vesicle+ event percentage
[7] = biological target: Integrin beta-1 (Homo sapiens) + Integrin alpha-4 (Homo sapiens) (UniProt P13612+P05556); assay: alpha4beta1 integrin LIBS antibody binding reduction – U937 cells, HUTS-21 mAb, flow cytometry, validation set, VLA-4 allosteric modulator project, pilot screen (AID 2674;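 active = inhibition above 50%, about 3 SD of the validation set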;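 note: antibody binding induced by the VLA-4 ligand LDV present at three times its Kd; 0% = LDV ligand with antibody and no compound and 100% = antibody without LDV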); settings: HUTS-21 LIBS mAb binding, at 6.7 µM, stronger effect = higher value
[8] = calorie-restriction mimetic ROS inhibitors, yeast – validation compound set, pilot screen (AID 2706;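 active = superoxide response below 65% of plate, a cut near 3 SD across the whole screen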;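 note: yeast exposed to compound for one week at 30 degrees C before staining; 100% = mean of all compound wells on the same plate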); settings: S. cerevisiae aging, superoxide DHE fluorescence; at 10 µM; stronger effect = lower value
[9] = biological target: Beta-adrenergic receptor kinase 1 (Homo sapiens) (UniProt P25098); assay: GRK2 binders displacing RNA aptamer, biochemical, validation, human GRK2, bead flow cytometry (AID 488806;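 active = aptamer binding inhibition above 30%, about 3 SD of noise from non-fluorescent compounds; inactive = inhibition at or below 30%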); settings: bead-bound GRK2, FAM-aptamer displacement, at 10 µM, stronger effect = higher value
Beta-adrenergic receptor kinase 1 (Homo sapiens), sequence (P25098 whole entry, looked up): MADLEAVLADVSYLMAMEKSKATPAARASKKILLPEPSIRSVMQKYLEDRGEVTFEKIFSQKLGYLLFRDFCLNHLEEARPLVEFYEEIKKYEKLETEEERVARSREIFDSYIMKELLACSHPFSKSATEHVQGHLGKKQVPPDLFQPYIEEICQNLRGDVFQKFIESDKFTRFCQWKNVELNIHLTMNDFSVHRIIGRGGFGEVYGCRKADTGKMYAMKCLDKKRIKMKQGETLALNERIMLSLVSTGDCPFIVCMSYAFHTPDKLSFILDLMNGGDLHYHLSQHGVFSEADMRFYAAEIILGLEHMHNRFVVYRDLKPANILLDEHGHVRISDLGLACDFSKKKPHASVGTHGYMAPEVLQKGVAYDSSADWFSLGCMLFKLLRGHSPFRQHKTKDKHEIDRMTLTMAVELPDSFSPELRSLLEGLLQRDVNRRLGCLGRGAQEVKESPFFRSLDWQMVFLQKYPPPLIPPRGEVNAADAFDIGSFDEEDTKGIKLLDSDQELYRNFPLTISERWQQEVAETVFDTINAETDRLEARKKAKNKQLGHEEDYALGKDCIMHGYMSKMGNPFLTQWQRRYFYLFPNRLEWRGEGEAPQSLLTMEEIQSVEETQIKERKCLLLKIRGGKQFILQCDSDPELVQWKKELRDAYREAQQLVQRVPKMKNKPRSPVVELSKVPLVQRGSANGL

[10] = biological target: Beta-2 adrenergic receptor (Homo sapiens) (UniProt P07550); assay: agonist-induced loss of surface beta2AR – cell-based, FAP fluorogen, flow cytometry, validation set, pilot screen (AID 504459;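 active = percent response above 42, roughly 3 SD of non-fluorescent test compounds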;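 note: agonist-driven loss of surface beta2AR via internalization measured by FAP dye flow cytometry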); settings: Am2.2-beta2AR cells, at 10 µM, stronger effect = higher value
Beta-2 adrenergic receptor (Homo sapiens), sequence (P07550 whole entry, looked up): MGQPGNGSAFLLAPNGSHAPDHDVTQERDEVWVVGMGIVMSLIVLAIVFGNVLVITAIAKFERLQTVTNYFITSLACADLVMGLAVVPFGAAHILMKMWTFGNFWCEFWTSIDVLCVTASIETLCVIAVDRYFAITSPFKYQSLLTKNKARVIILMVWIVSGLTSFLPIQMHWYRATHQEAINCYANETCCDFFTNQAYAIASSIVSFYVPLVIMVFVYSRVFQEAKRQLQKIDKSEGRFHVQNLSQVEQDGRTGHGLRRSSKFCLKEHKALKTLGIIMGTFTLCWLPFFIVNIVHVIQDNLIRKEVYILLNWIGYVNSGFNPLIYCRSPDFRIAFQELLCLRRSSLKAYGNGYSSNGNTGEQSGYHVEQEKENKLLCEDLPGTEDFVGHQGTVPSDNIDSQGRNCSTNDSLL

[11] = biological target: AP-2 complex subunit beta (Homo sapiens) (UniProt P63010); assay: beta-arrestin/AP2 interaction blockers – biochemical, validation set, GST-AP2 beads, flow cytometry, pilot screen (AID 504541;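 active = inhibition above 54%, about 3 SD of non-fluorescent compounds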;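 note: AP2 carries R879A mutation and is captured from E. coli lysate; bead-bound FITC arrestin peptide fluorescence measuring arrestin peptide binding to AP2; 0% = DMSO wells and 100% = excess unlabeled arrestin peptide control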); settings: FITC arrestin peptide, at 10 µM, stronger effect = higher value
AP-2 complex subunit beta (Homo sapiens), sequence (P63010 whole entry, looked up, one chain of several): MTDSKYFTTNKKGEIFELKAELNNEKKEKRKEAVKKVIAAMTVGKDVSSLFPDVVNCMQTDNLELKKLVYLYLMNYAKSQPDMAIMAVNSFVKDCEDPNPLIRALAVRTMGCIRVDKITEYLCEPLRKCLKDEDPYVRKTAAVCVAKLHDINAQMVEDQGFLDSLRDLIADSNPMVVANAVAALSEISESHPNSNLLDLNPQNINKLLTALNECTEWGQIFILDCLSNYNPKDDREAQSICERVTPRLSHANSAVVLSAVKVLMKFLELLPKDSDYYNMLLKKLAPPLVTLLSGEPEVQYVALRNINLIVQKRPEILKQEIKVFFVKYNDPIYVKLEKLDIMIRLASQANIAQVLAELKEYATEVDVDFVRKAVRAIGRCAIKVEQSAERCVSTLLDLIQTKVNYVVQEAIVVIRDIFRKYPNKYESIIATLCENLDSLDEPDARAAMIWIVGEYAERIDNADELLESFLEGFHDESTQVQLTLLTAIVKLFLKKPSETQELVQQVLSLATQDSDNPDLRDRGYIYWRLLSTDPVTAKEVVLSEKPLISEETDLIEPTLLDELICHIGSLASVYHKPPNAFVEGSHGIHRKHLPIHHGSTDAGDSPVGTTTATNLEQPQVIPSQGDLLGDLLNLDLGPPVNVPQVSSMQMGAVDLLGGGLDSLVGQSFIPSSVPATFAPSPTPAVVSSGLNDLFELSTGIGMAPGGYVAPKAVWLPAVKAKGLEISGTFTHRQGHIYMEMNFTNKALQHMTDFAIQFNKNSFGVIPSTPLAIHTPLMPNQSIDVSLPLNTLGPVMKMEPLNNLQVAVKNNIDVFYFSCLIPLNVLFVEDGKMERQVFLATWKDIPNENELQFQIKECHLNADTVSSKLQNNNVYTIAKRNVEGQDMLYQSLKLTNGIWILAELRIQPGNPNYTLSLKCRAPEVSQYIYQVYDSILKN

[12] = cytosolic pH regulators acting via V-ATPase – S. cerevisiae, pHLuorin, HTS validation (AID 504600; in the data active = response above about 15%;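 note: plate controls were DMSO for no effect and reference compound for full effect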); settings: V-ATPase proton transport, at 10 µM, stronger effect = higher value
[13] = system: anti-desmoglein-3 scFv antibody binding to human DSG3; assay: blockers of pathogenic pemphigus antibody–desmoglein-3 binding – biochemical, validation compound set, bead-based, flow cytometry, pilot screen (AID 588368;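 active = binding below the plate cutoff, the plate median minus 3 SD, with a reading above zero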;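 note: signal is the median channel fluorescence of bead-bound GFP antibody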); settings: Protein G beads, DSG3-Fc, scFv-GFP binding, at 10 µM, stronger effect = lower value
[14] = system: Botulinum neurotoxin type F light chain protease (Clostridium botulinum); assay: Clostridium botulinum type F light chain protease inhibitors, microsphere substrate cleavage, validation (AID 588459); settings: multiplex microsphere protease substrate cleavage assay, flow cytometry; at 10 µM; stronger effect = higher value
[15] = biological target: Botulinum neurotoxin type A (Clostridium botulinum) (UniProt P0DPI0); assay: BoNT/A light chain protease inhibitors, biochemical, multiplex microsphere flow cytometry, validation set (AID 588460); settings: at 10 µM, stronger effect = higher value
Botulinum neurotoxin type A (Clostridium botulinum), sequence (P0DPI0 whole entry, looked up): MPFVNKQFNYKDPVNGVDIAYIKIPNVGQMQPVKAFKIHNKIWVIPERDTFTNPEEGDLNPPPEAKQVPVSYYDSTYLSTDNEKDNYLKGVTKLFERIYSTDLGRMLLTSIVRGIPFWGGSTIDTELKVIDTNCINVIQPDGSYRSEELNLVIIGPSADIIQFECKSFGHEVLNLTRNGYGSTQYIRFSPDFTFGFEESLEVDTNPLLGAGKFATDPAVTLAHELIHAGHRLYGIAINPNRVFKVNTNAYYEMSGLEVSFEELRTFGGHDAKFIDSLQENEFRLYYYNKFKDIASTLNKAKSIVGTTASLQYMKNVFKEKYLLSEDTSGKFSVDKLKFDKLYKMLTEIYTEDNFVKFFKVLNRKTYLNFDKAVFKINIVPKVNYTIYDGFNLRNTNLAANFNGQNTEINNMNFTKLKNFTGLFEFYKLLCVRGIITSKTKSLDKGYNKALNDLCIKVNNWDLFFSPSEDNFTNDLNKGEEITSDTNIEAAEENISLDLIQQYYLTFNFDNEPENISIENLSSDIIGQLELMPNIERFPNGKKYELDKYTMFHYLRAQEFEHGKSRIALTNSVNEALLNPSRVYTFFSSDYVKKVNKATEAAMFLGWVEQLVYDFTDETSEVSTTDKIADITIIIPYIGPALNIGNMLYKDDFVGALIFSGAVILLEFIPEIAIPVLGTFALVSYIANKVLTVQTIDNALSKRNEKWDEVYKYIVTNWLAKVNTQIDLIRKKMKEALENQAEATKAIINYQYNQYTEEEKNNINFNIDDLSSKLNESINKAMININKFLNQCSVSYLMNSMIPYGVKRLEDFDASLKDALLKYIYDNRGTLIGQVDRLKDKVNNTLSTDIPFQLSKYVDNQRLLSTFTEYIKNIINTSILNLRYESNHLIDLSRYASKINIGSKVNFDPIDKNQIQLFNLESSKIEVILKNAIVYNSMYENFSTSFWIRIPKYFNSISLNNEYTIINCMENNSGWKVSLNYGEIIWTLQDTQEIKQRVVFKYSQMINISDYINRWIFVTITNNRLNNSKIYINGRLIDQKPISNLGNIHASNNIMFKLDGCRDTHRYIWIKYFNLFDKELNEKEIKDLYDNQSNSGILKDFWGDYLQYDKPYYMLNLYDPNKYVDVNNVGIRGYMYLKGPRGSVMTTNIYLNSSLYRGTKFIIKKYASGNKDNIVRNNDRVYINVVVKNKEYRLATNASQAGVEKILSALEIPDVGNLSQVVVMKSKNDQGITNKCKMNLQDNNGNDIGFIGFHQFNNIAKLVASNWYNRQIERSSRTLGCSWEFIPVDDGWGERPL

[16] = biological target: Lethal factor (Bacillus anthracis) (UniProt P15917); assay: Bacillus anthracis lethal factor inhibition, microsphere flow cytometry protease assay, validation at 10 µM (AID 588461); settings: multiplex microsphere protease cleavage assay, stronger effect = higher value
Lethal factor (Bacillus anthracis), sequence (P15917 whole entry, looked up): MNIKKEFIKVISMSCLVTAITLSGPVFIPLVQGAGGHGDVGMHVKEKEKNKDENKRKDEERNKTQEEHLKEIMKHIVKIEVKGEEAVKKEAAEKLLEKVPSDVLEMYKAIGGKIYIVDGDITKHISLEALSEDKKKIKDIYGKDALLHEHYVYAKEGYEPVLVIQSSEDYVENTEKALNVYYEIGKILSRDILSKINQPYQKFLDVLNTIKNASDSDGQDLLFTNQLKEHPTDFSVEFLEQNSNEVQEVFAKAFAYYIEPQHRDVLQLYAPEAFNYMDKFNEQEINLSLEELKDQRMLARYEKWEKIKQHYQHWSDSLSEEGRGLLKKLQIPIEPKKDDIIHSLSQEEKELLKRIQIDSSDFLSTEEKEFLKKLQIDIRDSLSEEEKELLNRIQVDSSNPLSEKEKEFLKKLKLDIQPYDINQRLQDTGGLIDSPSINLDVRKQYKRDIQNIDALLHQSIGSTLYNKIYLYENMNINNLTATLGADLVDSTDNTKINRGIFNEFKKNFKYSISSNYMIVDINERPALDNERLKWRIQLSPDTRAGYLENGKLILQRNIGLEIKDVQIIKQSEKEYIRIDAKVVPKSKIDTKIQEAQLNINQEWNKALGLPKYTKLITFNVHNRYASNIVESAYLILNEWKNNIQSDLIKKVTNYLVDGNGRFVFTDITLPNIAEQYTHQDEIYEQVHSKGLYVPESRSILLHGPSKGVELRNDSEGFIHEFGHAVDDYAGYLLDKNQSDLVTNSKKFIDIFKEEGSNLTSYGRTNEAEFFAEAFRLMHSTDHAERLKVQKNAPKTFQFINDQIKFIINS

[17] = Nile Red efflux blockade in pump-expressing yeast – validation compound set, multiplex, phenotypic, pilot screen (AID 588506;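 active = efflux inhibition above 0.42, the validation set average plus 4 SD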;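 note: Nile Red retained in cells so higher fluorescence means more efflux inhibition; 0 = negative control wells and 1 = enniatin B 25 µM full block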); settings: S. cerevisiae pump-expressing triplex, Nile Red efflux flow cytometry; at 10 µM; stronger effect = higher value
[18] = biological target: ATP-binding cassette sub-family B member 6 (Homo sapiens) (UniProt Q9NP58); assay: blockers of ABCB6-driven porphyrin uptake – K562-ABCB6 cells, flow cytometry, validation set, pilot screen (AID 588550;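 active = inhibition above the screen-wide mean plus 3 SD, about 51%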;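 note: 0% = DMSO wells and 100% = benzethonium chloride 70 µM positive control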); settings: K562-ABCB6 porphyrin accumulation, 1 h, at 10 µM, stronger effect = higher value
ATP-binding cassette sub-family B member 6 (Homo sapiens), sequence (Q9NP58 whole entry, looked up): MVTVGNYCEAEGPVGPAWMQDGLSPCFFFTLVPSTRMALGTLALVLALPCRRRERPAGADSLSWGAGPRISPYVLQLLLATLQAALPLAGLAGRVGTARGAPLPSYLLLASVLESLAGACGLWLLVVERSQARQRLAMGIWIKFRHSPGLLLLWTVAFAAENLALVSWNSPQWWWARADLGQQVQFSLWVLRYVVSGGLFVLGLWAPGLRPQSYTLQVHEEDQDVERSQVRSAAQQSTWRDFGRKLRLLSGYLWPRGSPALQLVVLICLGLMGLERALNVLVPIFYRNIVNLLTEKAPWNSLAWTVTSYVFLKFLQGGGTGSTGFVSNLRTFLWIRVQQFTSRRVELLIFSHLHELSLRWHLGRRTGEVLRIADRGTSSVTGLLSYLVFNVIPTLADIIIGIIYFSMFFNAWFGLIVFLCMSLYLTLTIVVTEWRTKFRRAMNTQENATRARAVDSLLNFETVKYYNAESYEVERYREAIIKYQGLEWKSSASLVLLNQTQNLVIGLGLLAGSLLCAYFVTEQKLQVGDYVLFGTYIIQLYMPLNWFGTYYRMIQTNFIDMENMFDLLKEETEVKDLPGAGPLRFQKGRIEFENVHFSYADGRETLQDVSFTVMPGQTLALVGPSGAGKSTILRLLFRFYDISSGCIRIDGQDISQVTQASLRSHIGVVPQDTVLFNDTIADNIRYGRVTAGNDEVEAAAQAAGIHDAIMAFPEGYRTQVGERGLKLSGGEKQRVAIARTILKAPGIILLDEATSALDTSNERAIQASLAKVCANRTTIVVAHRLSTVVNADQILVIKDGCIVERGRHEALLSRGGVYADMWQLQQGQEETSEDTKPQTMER

[19] = AML differentiation inducers, ER-HoxA9 marrow cells – cell-based, GFP/MAC1 double positive, flow cytometry, validation set, primary screen (AID 588685;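 active = differentiation response of at least 50%, scaled between solvent and reference control, from cells with both markers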;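 note: compound exposure lasts four days before antibody staining and flow analysis; 0% = DMSO wells and 100% = 5 µM fulvestrant positive control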); settings: stronger effect = higher value

CC[N+]1(C)CCCC(OC(=O)C(O)(c2ccccc2)c2ccccc2)C1 (stereo not given)
inactive: percent of DMSO control GFP [1] 99% | GFP response vs DMSO [2] 102% | percent response of DMSO control [3] 103% | GFP response vs DMSO [4] 103% | GFP response, % of DMSO [5] 119% | vesicle binding response [6] 160% | inhibition [7] 5.69% | superoxide response (% of plate) [8] 96.5% | aptamer binding inhibition [9] 4% | response [10] -15.3% | inhibition [11] -0.87% | response [12] -0.49% | binding (% of control) [13] 107% | inhibition [14] 0.8% | inhibition [15] -0.6% | inhibition [16] 8% | efflux inhibition (fraction of control) [17] 0.04 | inhibition [18] 1% | differentiation response [19] -5.97%
61%: double positive events [6]

C[N+]1(C)[C@@H]2CC[C@H]1CC(OC(=O)C(CO)c1ccccc1)C2 (stereo not given in full)
64.9%: double positive events [6]
inactive: percent of DMSO control GFP [1] 105% | GFP response vs DMSO [2] 96.3% | percent response of DMSO control [3] 105% | GFP response vs DMSO [4] 113% | GFP response, % of DMSO [5] 110% | vesicle binding response [6] 7000% | inhibition [7] -14.1% | superoxide response (% of plate) [8] 91% | aptamer binding inhibition [9] 1% | response [10] -8.13% | inhibition [11] -5.05% | response [12] 0.35% | binding (% of control) [13] 98% | inhibition [14] 3.3% | inhibition [15] -0.2% | inhibition [16] -4.9% | efflux inhibition (fraction of control) [17] -0.1 | inhibition [18] 7% | differentiation response [19] -15.2%

CN1CCN(C(=O)OC2c3nccnc3C(=O)N2c2ccc(Cl)cn2)CC1 (stereo not given)
inactive: percent of DMSO control GFP [1] 99.9% | GFP response vs DMSO [2] 112% | percent response of DMSO control [3] 92.9% | GFP response vs DMSO [4] 117% | GFP response, % of DMSO [5] 106% | vesicle binding response [6] 6590% | inhibition [7] 9.13% | superoxide response (% of plate) [8] 111% | aptamer binding inhibition [9] 2% | response [10] -5.78% | inhibition [11] 0.51% | response [12] -1.22% | binding (% of control) [13] 100% | inhibition [14] 4.3% | inhibition [15] -0.8% | inhibition [16] 1.7% | efflux inhibition (fraction of control) [17] -0.03 | inhibition [18] 5% | differentiation response [19] -13.6%
58.9%: double positive events [6]

C[C@]12CC[C@@H](O)C[C@@H]1CC[C@@H]1[C@@H]2CC[C@]2(C)C(=O)CC[C@@H]12
inactive: percent of DMSO control GFP [1] 100% | GFP response vs DMSO [2] 99.7% | percent response of DMSO control [3] 84.1% | GFP response vs DMSO [4] 147% | GFP response, % of DMSO [5] 101% | vesicle binding response [6] 118% | inhibition [7] -2.43% | superoxide response (% of plate) [8] 75.3% | aptamer binding inhibition [9] 3% | response [10] 20.4% | inhibition [11] -0.33% | response [12] -2.85% | binding (% of control) [13] 99% | inhibition [14] 2% | inhibition [15] -0.3% | inhibition [16] -2.4% | efflux inhibition (fraction of control) [17] -0.07 | inhibition [18] 0% | differentiation response [19] -4.57%
62.8%: double positive events [6]

COc1ccc(OC)c([C@@H](O)[C@H](C)NC(C)(C)C)c1
inactive: percent of DMSO control GFP [1] 100% | GFP response vs DMSO [2] 102% | percent response of DMSO control [3] 94.5% | GFP response vs DMSO [4] 91.5% | GFP response, % of DMSO [5] 88.8% | vesicle binding response [6] 157% | inhibition [7] -6.45% | superoxide response (% of plate) [8] 102% | aptamer binding inhibition [9] 0% | response [10] 14.8% | inhibition [11] -6.97% | response [12] 0.56% | binding (% of control) [13] 106% | inhibition [14] -0.4% | inhibition [15] -1.1% | inhibition [16] 1.4% | efflux inhibition (fraction of control) [17] 0.28 | inhibition [18] 18% | differentiation response [19] -6.03%
62%: double positive events [6]

Clc1ccc(C2NCCc3[nH]cnc32)cc1 (stereo not given)
inactive: percent of DMSO control GFP [1] 104% | GFP response vs DMSO [2] 98.3% | percent response of DMSO control [3] 101% | GFP response vs DMSO [4] 92% | GFP response, % of DMSO [5] 104% | vesicle binding response [6] 244% | inhibition [7] -1.49% | superoxide response (% of plate) [8] 94.4% | aptamer binding inhibition [9] -1% | response [10] -11.3% | inhibition [11] -2.42% | response [12] 0.96% | binding (% of control) [13] 100% | inhibition [14] 1.1% | inhibition [15] 0.7% | inhibition [16] -5.5% | efflux inhibition (fraction of control) [17] -0.1 | inhibition [18] 1% | differentiation response [19] -5.62%
60.8%: double positive events [6]

CC12CCC3C(CC=C4CC(O)CCC43C)C1C/C(=C\c1cccc(F)c1)C2=O (stereo not given)
63.9%: double positive events [6]
inactive: percent of DMSO control GFP [1] 98.2% | GFP response vs DMSO [2] 103% | percent response of DMSO control [3] 95.1% | GFP response vs DMSO [4] 113% | GFP response, % of DMSO [5] 102% | vesicle binding response [6] 171% | inhibition [7] -7.08% | superoxide response (% of plate) [8] 100% | aptamer binding inhibition [9] 3% | response [10] -8.92% | inhibition [11] 9.38% | response [12] -4.42% | binding (% of control) [13] 98.7% | inhibition [14] -0.7% | inhibition [15] -0.1% | inhibition [16] -1.4% | efflux inhibition (fraction of control) [17] -0.13 | inhibition [18] -1% | differentiation response [19] 2.89%

COc1ccc(-c2nc3ccccc3c(=O)o2)cc1
inactive: percent of DMSO control GFP [1] 103% | GFP response vs DMSO [2] 95.2% | percent response of DMSO control [3] 92% | GFP response vs DMSO [4] 106% | GFP response, % of DMSO [5] 87.9% | vesicle binding response [6] 308% | inhibition [7] -19.5% | superoxide response (% of plate) [8] 99.5% | aptamer binding inhibition [9] 1% | response [10] 12.6% | inhibition [11] -5.48% | response [12] -0.56% | binding (% of control) [13] 102% | inhibition [14] 1.8% | inhibition [15] 1.3% | inhibition [16] 0.8% | efflux inhibition (fraction of control) [17] 0.22 | inhibition [18] -2% | differentiation response [19] 2.4%
78.9%: double positive events [6]
